Screening data from PubChem.
Shown are actives, neighbours in structure and some others; about 4.1% of the full set was active somewhere.
ssDAF12 agonist – activates DAF-12 receptor from parasite S. stercoralis; actives 1% (n = 370,000); HEK293 ssDAF-12/GRIP1 lit1-tk-luc reporter, luminescence; % of 3 µM dafachronic acid response; activation, % at 6.8 µM;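 active = activation above the mean over all tested compounds plus 3 SD, cut at about 0.9% in these data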;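 note: 0% = DMSO-only wells and 100% = 3 µM delta7-dafachronic acid wells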
hgDAF12 agonist – agonists of H. glycines DAF-12 nuclear receptor. HEK293 GAL4-hgDAF12 UAS-luciferase reporter, agonist luminescence; normalized to butyrate control. activation, % at 6.8 µM. actives 1.8% (n = 370,000);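 active = activation above a cutoff set at the mean of all screened compounds plus 3 SD, cut at about 10% in these data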;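 note: 0% = DMSO wells and 100% = sodium butyrate wells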
DAX1 inh-1 – blocks DAX1 repression of SF-1 activated StAR promoter | HEK293T StAR-luciferase reporter, SF-1/DAX-1 repression relief | actives 1.1% (n = 370,000) | inhibition, % at 6.8 µM;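 active = inhibition above the mean over all tested compounds plus 3 SD, cut at about 3.6% in these data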;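 note: 0% = DAX-1 cells with DMSO and 100% = cells lacking DAX-1 with DMSO; higher inhibition means more luminescence from relief of DAX-1 repression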
hcDAF12 agonist – H. contortus DAF-12 activation, primary screen; HEK293 hcDAF-12 lit1-tk-luc reporter, luminescence; 0% DMSO, 100% Δ7-dafachronic acid; activation, % at 6.8 µM; actives 1.4% (n = 370,000);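 active = activation above the mean of all tested compounds plus 3 SD, cut at about 5.5% in these data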;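 note: 100% = response to 3 µM Δ7-dafachronic acid high control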
DAX1 inh-2 – inhibitors of human orphan nuclear receptor DAX1 (NR0B1) | HEK293 Gal4-DAX1 luciferase reporter, luminescence | actives 0.99% (n = 340,000) | P51843 | AID 504766 | inhibition, % at 6.75 µM;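 active = inhibition above the mean over all tested compounds plus 3 SD, cut at about 4.2% in these data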;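 note: 0% = DAX1-transfected cells with DMSO and 100% = empty-vector control cells with DMSO; inhibition shows as a rise in luminescence from relieved DAX1 repression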
Target sequence (P51843 207-470 limits assumed): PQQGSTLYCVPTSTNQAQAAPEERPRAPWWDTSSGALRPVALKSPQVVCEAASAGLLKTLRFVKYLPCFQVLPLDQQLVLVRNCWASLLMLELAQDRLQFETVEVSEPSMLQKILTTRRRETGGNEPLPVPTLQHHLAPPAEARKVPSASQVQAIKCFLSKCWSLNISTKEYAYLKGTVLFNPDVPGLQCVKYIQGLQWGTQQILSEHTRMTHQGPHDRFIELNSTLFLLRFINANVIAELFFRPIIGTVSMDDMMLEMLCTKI
The depositor's hits bear a star; / = not tested or not shown.

SMILES | ssDAF12 agonist | hgDAF12 agonist | DAX1 inh-1 | hcDAF12 agonist | DAX1 inh-2
CCCC(=O)NC(=S)Nc1nc(-c2ccc(OC)cc2)cs1 | -0.3 | 8.2 | 0.5 | 3.1 | 4.7*
O=C(CO/N=C/c1ccccc1OC(F)F)N1CCc2ccccc21 | -1.0 | 2.7 | 0.3 | 6.5* | 1.6
O=C(NC1CC1)c1cccc(-c2cncc3nccn23)c1 | -0.3 | 4.0 | -0.3 | -1.2 | /
CN(C)c1ccc(/C=C2\SC(N3CCCCC3)=NC2=O)cc1 | -1.6 | -1.8 | -1.0 | -0.1 | 4.6*
O=C(CSc1ccc2ccccc2n1)c1ccc2c(c1)OCO2 | 2.3* | 9.7 | 3.5 | 5.3 | 1.8
Cc1nc(SCC(=O)N(C)c2ccccc2)[nH]c(=O)c1C | -1.8 | -5.2 | / | 0.0 | /
COC(=O)c1c[nH]n2c(=O)cc(C)nc12 | -1.8 | -1.2 | -0.5 | -1.9 | 0.9
Clc1ccc(N/N=C/c2cccnc2)cc1 | -1.2 | 4.0 | 0.4 | 6.0* | -0.5
S=C(Nc1ccccc1)Nc1cccc(Cl)c1Cl | -0.8 | 2.4 | -0.6 | 2.1 | 6.1*
Clc1cc(Cl)c(OCc2nc(-c3ccccn3)no2)cc1Cl | 0.6 | 5.7 | 2.0 | 1.3 | 1.9
Cc1ccc(C2CC(c3ccccc3OC(F)F)Nc3ncnn32)cc1 (stereo not drawn) | -0.8 | 0.6 | -0.2 | -1.1 | 5.3*
CCN(CC)CCNC(=O)c1cc2c(-c3cccc(OC)c3)nn(C)c2s1 | 1.2* | 3.9 | 0.6 | 5.4 | -0.3
Cn1c(CNC(=O)CNS(=O)(=O)c2ccccc2)cc(=O)n(C)c1=O | -1.5 | 0.7 | 3.8* | 1.4 | 0.7
CCOC(=O)c1c(-c2ccccc2)oc2ccc(OCC(O)CNCCN(C)C)cc12 (stereo not drawn) | -0.6 | 2.2 | 1.2 | -1.0 | 1.0
CC(=O)c1ccc(OC2(C)CCN(Cc3ccc4c(c3)OCCO4)C2)cc1 (stereo not drawn) | -1.7 | 1.1 | -0.2 | -2.3 | /
CN(C)CCN1CC(O)=C(c2nc3ccccc3s2)C1=N | -1.4 | 4.0 | 0.3 | -0.9 | 4.8*
CCOC(=O)c1cccc(NC(=O)c2ccc(NC(=O)c3ccco3)cc2)c1 | -1.3 | -3.6 | -1.4 | -3.2 | 0.0
C/C(=N\OC(=O)Nc1ccccc1)c1ccc(C)cc1 | -0.9 | 3.9 | 0.9 | 0.5 | 5.9*
CC(C)(C)c1ccc(/C=N/Nc2cccc(C(=O)O)c2)cc1 | -1.2 | 11.8* | 4.0* | 4.3 | -3.6
Cc1cc(/C=C(\C#N)C(=O)O)c(C)n1C1CC1 | -0.4 | 1.5 | -0.4 | -1.1 | -0.4
CC1NC(=O)c2cc3ccccc3cc2-n2c1nc1cc(F)ccc1c2=O (stereo not drawn) | 1.8* | 0.6 | -0.3 | 4.3 | -0.2
CCn1c(Cc2cccs2)nnc1SCC(=O)Nc1ccc(OCc2ccccc2)cc1 | -1.8 | 7.2 | -2.4 | -0.8 | /
C=CCSc1nc2c(C(=O)OCC)nnn2c2ccccc12 | -0.2 | 0.5 | -0.4 | 2.4 | -0.1
CC(S(=O)(=O)c1ccccc1)S(=O)(=O)c1ccccc1 | -1.3 | -3.1 | -0.3 | -0.9 | 5.0*
O=C(OCc1nc2ccccc2s1)c1ccccc1O | 0.0 | 6.2 | 3.6 | 3.3 | 0.3
SMILES | ssDAF12 agonist | hgDAF12 agonist | DAX1 inh-1 | hcDAF12 agonist | DAX1 inh-2
Cc1cc(=O)oc2cc(NC(=O)c3ccccc3C(=O)O)ccc12 | -1.0 | 3.2 | 0.5 | -1.7 | 0.1
CC(=O)Nc1cccc(-c2nc3ccccc3o2)c1 | -1.4 | 1.1 | 0.8 | -1.8 | -1.5
COc1ccccc1NC(=O)OC(C)c1ccc(Cl)cc1 (stereo not drawn) | -1.5 | -0.4 | -0.2 | -0.5 | 4.5*
O=C(C(=O)N1CCN(S(=O)(=O)c2ccc(C(F)(F)F)cc2)CC1)c1cccc(C(F)(F)F)c1 | -1.0 | 0.9 | 0.1 | 0.3 | /
CCCCOCCCNC(=O)C[C@H]1C[C@@]2(C(=O)OC)C(=C[C@H](C(C)C)O[C@@H]2C2CC2)N(Cc2ccc3c(c2)OCO3)C1=O | -1.9 | -3.4 | -0.1 | 0.8 | /
O=C(COC(=O)COc1cccc(C(F)(F)F)c1)Nc1ccc(N2CCOCC2)cc1 | -1.2 | -0.3 | -1.5 | 6.1* | 0.5
Cc1ccccc1OCC(=O)OCC(=O)NCc1ccc2c(c1)OCO2 | 1.2* | 2.1 | -0.6 | 0.5 | -0.1
CC1(C)Cc2nc3sc(C(=O)NCCCO)c(N)c3cc2CS1 | -1.2 | 7.2 | 0.9 | 1.0 | 5.0*
O=[N+]([O-])c1cccc(CN2CCCCCC2)c1 | -0.3 | 1.9 | 0.0 | -1.6 | 0.8
CCCCCCCCN1C(=O)[C@@H](CC(=O)N2CCC(c3ccccc3)CC2)C[C@@]2(C(=O)OC)C1=C[C@H](C1CCCC1)O[C@@H]2C | -1.4 | -1.8 | -0.4 | -1.8 | /
Brc1ccc(-c2nnc(-c3ccco3)o2)cc1 | -0.7 | 9.1 | 0.9 | 4.8 | 2.0
O=C1/C(=C/N(C(=O)c2ccco2)c2ccc(Br)cc2)Sc2ccccc21 | / | / | / | / | 4.7*
CCCCN(CCCC)S(=O)(=O)c1ccc(C(=O)Nc2nnc(CSC)o2)cc1 | -0.2 | -1.8 | 0.2 | -0.6 | 4.2*
Nc1[nH]c(C(=O)c2ccc(Br)cc2)c(-c2ccncc2)c1C(=O)c1ccccc1 | -0.9 | -3.1 | 0.3 | -1.8 | /
O=C(CNC(=O)C(c1ccccc1)c1ccccc1)N/N=C\c1ccc(C(=O)O)cc1 | 0.6 | 0.9 | 0.1 | -0.3 | 1.4
COc1ccccc1Cc1c(-c2cccc(Cl)c2)nc2ccc(Cl)cn12 | -0.1 | 2.9 | 1.5 | 4.0 | /
O=C(Nc1ccccc1C(F)(F)F)NC1(C(=O)N2CCOCC2)CCCCC1 | -0.4 | 1.9 | 2.4 | 5.7* | 0.4
O=C(O)CCSc1nc2ccccc2n1-c1ccccc1 | -0.6 | -0.1 | 0.6 | 6.0* | -0.2
Cc1ccc(SCc2cn3cccnc3n2)cc1 | -1.3 | 5.2 | 0.7 | 0.9 | 2.4
Cn1c(SCC(=O)Nc2ccccc2-c2ccccc2)nnc1-c1cnccn1 | -1.4 | 1.6 | -1.1 | -2.9 | /
COc1ccccc1CC(=O)c1ccc(OCc2ccccc2)cc1 | -1.5 | 2.3 | 0.3 | -0.8 | 1.0
Cc1ccnc(NC(=O)CNC(=O)c2ccc(C)s2)c1 | 0.1 | 9.5 | 4.0* | 2.6 | 1.6
CC(=O)Nc1cccc(NC(=S)Nc2cccc(Cl)c2Cl)c1 | -1.6 | -2.8 | -0.1 | -0.6 | 0.6
CC1=NN(c2nc(-c3ccccc3)cs2)C(=O)C1N=Nc1ccccc1 (stereo not drawn) | -2.3 | -1.9 | -0.7 | 2.0 | -1.1
COc1ccccc1-c1ccc(OCCCN2CCC(C(O)(c3ccccc3)c3ccccc3)CC2)cc1 | -1.0 | -0.1 | -0.4 | -1.8 | /
O=C(NC1CCCC1)C1C(c2ccc(C(F)(F)F)cc2)=Nc2ccccc2N1C(=O)c1ccco1 (stereo not drawn) | 0.2 | 5.7 | 1.4 | 5.6* | /
